The nature of test [1]: antimalarial activity against Dd2 strain (AID 2302;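 active = growth inhibition above 50% at the single 2 µM test dose, taken to imply half-maximal potency below 2 µM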;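 note: 0% = DMSO untreated growth and 100% = chloroquine plus artemisinin killed control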). The conditions noted are these: P. falciparum Dd2 in RBCs, LDH growth readout, 72 h; at 2 µM; active compounds read high.
Test [2] is described as follows: HepG2 cytotoxicity, primary screen, cytotoxicity control for P. falciparum antimalarial project, cell-based, ATP luminescence (AID 2303;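 active = inhibition above 50%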;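 note: 0% = DMSO wells and 100% = digitonin-killed cells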). Conditions: HepG2 viability, 24-48 h, at 10 µM, active compounds read high.
In test [3] the target is L-lactate dehydrogenase (Plasmodium falciparum (isolate CDC / Honduras)) (UniProt Q27743). As to the kind of experiment: PfLDH activity inhibition – cell lysate, 3D7 strain, counter-screen for P. falciparum growth inhibition project (AID 2304).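 Note: 0% = vehicle and 100% = reference inhibitor.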 Conditions: P. falciparum 3D7 crude extract, LDH APAD/NBT absorbance; at 2 µM; active compounds read high. (A counterscreen serves to expose hits that act by an unwanted route or on another target.)
Chain of L-lactate dehydrogenase (Plasmodium falciparum (isolate CDC / Honduras)) (Q27743 whole entry, looked up): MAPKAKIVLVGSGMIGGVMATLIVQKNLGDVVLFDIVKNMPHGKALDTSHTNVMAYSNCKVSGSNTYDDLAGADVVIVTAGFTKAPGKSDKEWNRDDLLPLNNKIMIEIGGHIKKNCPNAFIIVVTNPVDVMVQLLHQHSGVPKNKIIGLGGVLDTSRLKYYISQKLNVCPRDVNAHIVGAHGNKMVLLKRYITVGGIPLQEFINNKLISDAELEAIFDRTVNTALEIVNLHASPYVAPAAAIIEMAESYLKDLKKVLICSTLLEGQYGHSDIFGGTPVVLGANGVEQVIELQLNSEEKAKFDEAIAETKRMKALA

Test [4] is described as follows: inhibition of 3D7 malaria parasite growth – strain 3D7 (AID 2306).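 Note: 0% = DMSO wells and 100% = chloroquine plus artemisinin control wells.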 The conditions noted are these: P. falciparum 3D7 erythrocytic growth, LDH absorbance, 72 h; at 2 µM; active compounds read high.
Test [5] deals with Calcium-dependent protein kinase 1 (Plasmodium falciparum (isolate 3D7)) (UniProt P62344). As to the kind of experiment: PfCDPK1 kinase inhibitors, biochemical, TCAMS library (AID 1159585; cut-off not given, nearly all actives have IC50 up to about 0.98 µM;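 note: inhibitors leave more ATP so luminescence rises with inhibition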). The conditions noted are these: recombinant PfCDPK1, Kinase-Glo ATP depletion luminescence. For orientation: In Kinase-Glo more light means more ATP remaining.
Chain of Calcium-dependent protein kinase 1 (Plasmodium falciparum (isolate 3D7)) (P62344 whole entry, looked up): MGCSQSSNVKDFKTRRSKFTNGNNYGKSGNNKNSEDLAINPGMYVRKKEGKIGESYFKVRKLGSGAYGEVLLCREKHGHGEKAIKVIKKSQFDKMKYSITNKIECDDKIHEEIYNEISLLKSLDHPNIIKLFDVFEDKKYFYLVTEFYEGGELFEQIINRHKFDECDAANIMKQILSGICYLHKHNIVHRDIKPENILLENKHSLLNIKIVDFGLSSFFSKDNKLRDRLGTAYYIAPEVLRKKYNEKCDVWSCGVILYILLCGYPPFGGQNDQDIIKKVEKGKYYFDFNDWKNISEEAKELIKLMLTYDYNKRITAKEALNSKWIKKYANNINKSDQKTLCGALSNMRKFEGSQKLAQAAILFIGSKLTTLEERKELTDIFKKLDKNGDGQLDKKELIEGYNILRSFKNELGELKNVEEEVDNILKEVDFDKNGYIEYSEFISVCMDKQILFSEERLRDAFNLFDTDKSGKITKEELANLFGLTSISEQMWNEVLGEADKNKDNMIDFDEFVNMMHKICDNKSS
Test [6] has as its target Plasmodium falciparum protein kinase 6 (PK6, PF3D7_1337100) (UniProt Q8IDW1). Kind of test: PfPK6 kinase inhibitors, biochemical, TCAMS library (AID 1159586). The conditions noted are these: recombinant PfPK6, Kinase-Glo ATP depletion luminescence.
In test [7] the target is Protein kinase 7 (PK7), Plasmodium falciparum 3D7 (PF3D7_0213400) (UniProt Q7YTF7). Kind of test: inhibition of Plasmodium PK7 catalytic activity – biochemical, TCAMS antimalarial set, Kinase-Glo luminescence (AID 1159587). The conditions noted are these: recombinant PfPK7, Kinase-Glo ATP depletion luminescence.
Chain of Protein kinase 7 (PK7), Plasmodium falciparum 3D7 (PF3D7_0213400) (Q7YTF7 1-343): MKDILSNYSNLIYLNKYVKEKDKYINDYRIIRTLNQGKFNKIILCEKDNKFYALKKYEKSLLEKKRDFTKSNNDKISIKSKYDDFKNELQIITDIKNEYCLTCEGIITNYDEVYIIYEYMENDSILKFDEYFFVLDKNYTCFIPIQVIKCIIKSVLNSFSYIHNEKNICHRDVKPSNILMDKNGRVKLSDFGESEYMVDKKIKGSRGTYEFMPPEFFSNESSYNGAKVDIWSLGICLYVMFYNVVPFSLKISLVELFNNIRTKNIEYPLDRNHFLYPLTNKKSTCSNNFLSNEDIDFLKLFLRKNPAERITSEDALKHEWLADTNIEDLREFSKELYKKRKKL
The target in test [8] is Calcium-dependent protein kinase 4 (Plasmodium falciparum (isolate 3D7)) (UniProt Q8IBS5). Kind of test: PfCDPK4 kinase inhibitors, biochemical, TCAMS library (AID 1159588; cut-off not given, nearly all actives have IC50 up to about 0.91 µM). The conditions noted are these: recombinant PfCDPK4, Kinase-Glo ATP depletion luminescence.
Chain of Calcium-dependent protein kinase 4 (Plasmodium falciparum (isolate 3D7)) (Q8IBS5 whole entry, looked up): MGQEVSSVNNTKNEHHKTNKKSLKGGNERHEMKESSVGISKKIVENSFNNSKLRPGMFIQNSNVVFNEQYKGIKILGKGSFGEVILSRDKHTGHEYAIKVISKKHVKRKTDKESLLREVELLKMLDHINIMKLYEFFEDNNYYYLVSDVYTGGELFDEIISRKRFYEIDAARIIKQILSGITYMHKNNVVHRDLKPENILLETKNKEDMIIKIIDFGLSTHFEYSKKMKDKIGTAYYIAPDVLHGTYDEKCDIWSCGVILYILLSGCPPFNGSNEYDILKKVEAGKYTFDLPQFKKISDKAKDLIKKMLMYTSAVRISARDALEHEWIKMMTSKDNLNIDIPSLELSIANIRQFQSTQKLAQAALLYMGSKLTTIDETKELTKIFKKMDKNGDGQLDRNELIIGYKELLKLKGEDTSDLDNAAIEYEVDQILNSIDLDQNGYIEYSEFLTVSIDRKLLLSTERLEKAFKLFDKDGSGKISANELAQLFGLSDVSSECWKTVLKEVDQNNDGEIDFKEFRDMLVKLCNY

Unmarked numbers belong to inactive results. For some assays here: Potency and affinity values are given separately. The source made the active and inactive calls. Unless noted, the rule behind the calls is not given here.

Broadly, the inhibition is the drop in the measured response relative to a control, in per cent.

Chain of Plasmodium falciparum protein kinase 6 (PK6, PF3D7_1337100) (Q8IDW1 1-305): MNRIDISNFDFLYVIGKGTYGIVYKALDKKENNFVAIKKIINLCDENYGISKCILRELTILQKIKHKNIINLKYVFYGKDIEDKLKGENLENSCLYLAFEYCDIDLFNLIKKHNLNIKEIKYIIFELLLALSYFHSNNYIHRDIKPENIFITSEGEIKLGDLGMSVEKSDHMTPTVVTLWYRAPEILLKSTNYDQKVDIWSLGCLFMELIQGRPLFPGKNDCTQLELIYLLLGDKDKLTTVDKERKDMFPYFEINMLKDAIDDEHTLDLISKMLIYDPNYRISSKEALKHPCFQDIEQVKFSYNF

Regarding `Fc1ccc2nc(-c3cccc(-c4cccc(CNCCN5CCNCC5)c4)c3)[nH]c2c1`, the growth inhibition in test [1] is 4%; in test [4] it was 94% (active). Besides, the inhibition was 18% in test [2] and -9% in test [3]. Also, the outcome in test [5], in test [6], in test [7] and in test [8] was inactive.

Regarding `O=C(NC1CCN(CCN2CCc3ccccc3CC2)CC1)c1ccc(-c2ccc(C(F)(F)F)cc2)cc1`, the growth inhibition in test [1] was 43%; in test [4], 99% (active). Moreover, the inhibition was 45% in test [2] and -4% in test [3]. For the same compound, the result in test [5], in test [6], in test [7] and in test [8] was inactive.

`NC1CCN(Cc2ccc(-c3ccc(-c4nc5ccc(F)cc5[nH]4)cc3)cc2)C1` (configuration not stated): the growth inhibition in test [1] was 99% (active); in test [4], 98% (active). Besides, the inhibition in test [2] was 41%; in test [3], -3%. For the same compound, the result in test [5], in test [6], in test [7] and in test [8] was inactive.

Consider `Cc1cc(NN=Cc2cccc(Cl)c2)c2ccc(F)cc2n1`, for which the values for the growth inhibition in test [1] and in test [4] were 98% (active) and 101% (active), respectively. Besides, the inhibition is -2% in test [2] and -4% in test [3]. Besides, the result in test [5], in test [6], in test [7] and in test [8] was inactive.

For the compound `CNCc1cccc2[nH]c(-c3ccc(Cc4cc(Cl)ccc4OCC(C)C)o3)nc12`, the growth inhibition in test [1] was 23%; in test [4], 97% (active). For the same compound, the inhibition in test [2] was 20%; in test [3], 0%. Besides, the result in test [5], in test [6], in test [7] and in test [8] was inactive.

`COc1ccc2[nH]c3ccccc3c(=O)c2c1`: the growth inhibition in test [1] is 75% (active); in test [4], 87% (active). The values for the inhibition in test [2] and in test [3] were 0% and 2%, respectively. The outcome in test [5], in test [6], in test [7] and in test [8] was inactive.

As to `c1ccc(C(c2ccccc2)N2CCN(C(c3cccnc3)c3nnnn3C3CCCC3)CC2)cc1` (configuration not stated), the figures for the growth inhibition in test [1] and in test [4] were 59% (active) and 83% (active), respectively. Also, the inhibition was 4% in test [2] and 0% in test [3]. The outcome in test [5], in test [6], in test [7] and in test [8] was inactive.

In the case of `Cn1cc(C(=O)Nc2cccc(-c3cccc(-c4nc5ccc(F)cc5[nH]4)c3)c2)n(C)c1=O`, the growth inhibition in test [1] was 50% (active); in test [4], 98% (active). For the same compound, the inhibition in test [2] was 15%; in test [3], -1%. Besides, the outcome in test [5], in test [6], in test [7] and in test [8] was inactive.

Regarding `O=C(OCC1CCN(Cc2ccccc2)C1)c1ccc(Cl)cc1` (configuration not stated), the growth inhibition in test [1] was 4%; in test [4] it was 100% (active). Moreover, the values for the inhibition in test [2] and in test [3] were -3% and 3%, respectively. Further, the outcome in test [5], in test [6], in test [7] and in test [8] was inactive.

As to `O=C(NCC1CC1)C1CCN(C(c2ccccc2)c2ccc(Cl)c(Cl)c2)CC1` (configuration not stated), the growth inhibition in test [1] was 96% (active); in test [4], 97% (active). Further, the inhibition in test [2] is 7%; in test [3] it was -1%. Besides, the outcome in test [5], in test [6], in test [7] and in test [8] was inactive.

On to `O=C(Nc1cccc(-c2ccc(-c3nc4ccccc4[nH]3)cc2)c1)c1cccnc1`, for which the results for the growth inhibition in test [1] and in test [4] were 1% and 100% (active), respectively. The figures for the inhibition in test [2] and in test [3] were 18% and -5%, respectively. Besides, the outcome in test [5], in test [6], in test [7] and in test [8] was inactive.

For `O=S(=O)(NC1CCN(c2ccnc3cc(Cl)ccc23)C1)c1cccs1` (configuration not stated), the figures for the growth inhibition in test [1] and in test [4] were 76% (active) and 102% (active), respectively. Also, the figures for the inhibition in test [2] and in test [3] were 6% and -4%, respectively. The result in test [5], in test [6], in test [7] and in test [8] was inactive.

`Cn1cncc1C(=O)Nc1ccc(-c2cccc(-c3nc4ccc(F)cc4[nH]3)c2)cc1`: the values for the growth inhibition in test [1] and in test [4] were 23% and 102% (active), respectively. Besides, the inhibition in test [2] is 5%; in test [3] it was 2%. For the same compound, the outcome in test [5], in test [6], in test [7] and in test [8] was inactive.

Regarding `Cc1cc(N[C@@H](Cc2ccccc2)C(=O)Nc2ccccc2)nc(Nc2ccccc2)n1`, the results for the growth inhibition in test [1] and in test [4] were 69% (active) and 101% (active), respectively. Besides, the inhibition was 8% in test [2] and -1% in test [3]. Also, the result in test [5], in test [6], in test [7] and in test [8] was inactive.

Take `CCN(CC)CCN(Cc1ccc(-c2ccc(C(F)(F)F)cc2)cc1)C(=O)Cn1cc(Cc2cnn(C)c2)c(=O)nc1/C=C/c1cccc(F)c1F`: the growth inhibition in test [1] was 98% (active); in test [4], 95% (active). Besides, the inhibition in test [2] was 11%; in test [3], -2%. The result in test [5], in test [6], in test [7] and in test [8] was inactive.

On to `O=C(Nc1cccc(C(F)(F)F)c1)NC1CCN(c2ccnc3ccccc23)CC1`, for which the growth inhibition is 43% in test [1] and 101% (active) in test [4]. The inhibition in test [2] is 23%; in test [3], -1%. Further, the outcome in test [5], in test [6], in test [7] and in test [8] was inactive.

Turning to `Cc1cc(-c2ccc(NC(=O)N3CCc4cc(Cl)c(N5CCN(C)CC5)cc43)cc2)ccc1C#N`, the growth inhibition in test [1] is 83% (active); in test [4], 101% (active). For the same compound, the inhibition is 100% (active) in test [2] and -2% in test [3]. The outcome in test [5], in test [6], in test [7] and in test [8] was inactive.

On to `O=C(Nc1ccc(-c2nc3ccccc3[nH]2)cc1)c1ccc(S(=O)(=O)N2CCCCC2)cc1`, for which the growth inhibition in test [1] was 6%; in test [4], 95% (active). Further, the inhibition was 23% in test [2] and 2% in test [3]. Moreover, the outcome in test [5], in test [6], in test [7] and in test [8] was inactive.

As to `CC(C)(C)Oc1ccc(CC2NC3(C(=O)N(Cc4ccc(C(C)(C)C)cc4)c4ccccc43)C3C(=O)N(c4ccc(Br)cc4)C(=O)C23)cc1` (configuration not stated), the growth inhibition in test [1] and in test [4] was 94% (active) each time. The figures for the inhibition in test [2] and in test [3] were 24% and 0%, respectively. Besides, the outcome in test [5], in test [6], in test [7] and in test [8] was inactive.

The record behind these values is PubChem BioAssay.
